Compound activity (PubChem)
In the library only some 27% were active in any assay of this set; here they are far more common.
CYP2C9 inhib: blockers of cytochrome P450 2C9 activity – biochemical, luminescence, ADME assay, primary screen; inhibition, % at 5 µM; CYP2C9 Supersomes, luciferin-H conversion; 96,000 compounds, 20% hits; P11712;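 active = blocking of liver enzyme CYP2C9 beyond about 50% at 5 µM, limit read from the data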
Target sequence (P11712 whole entry, looked up): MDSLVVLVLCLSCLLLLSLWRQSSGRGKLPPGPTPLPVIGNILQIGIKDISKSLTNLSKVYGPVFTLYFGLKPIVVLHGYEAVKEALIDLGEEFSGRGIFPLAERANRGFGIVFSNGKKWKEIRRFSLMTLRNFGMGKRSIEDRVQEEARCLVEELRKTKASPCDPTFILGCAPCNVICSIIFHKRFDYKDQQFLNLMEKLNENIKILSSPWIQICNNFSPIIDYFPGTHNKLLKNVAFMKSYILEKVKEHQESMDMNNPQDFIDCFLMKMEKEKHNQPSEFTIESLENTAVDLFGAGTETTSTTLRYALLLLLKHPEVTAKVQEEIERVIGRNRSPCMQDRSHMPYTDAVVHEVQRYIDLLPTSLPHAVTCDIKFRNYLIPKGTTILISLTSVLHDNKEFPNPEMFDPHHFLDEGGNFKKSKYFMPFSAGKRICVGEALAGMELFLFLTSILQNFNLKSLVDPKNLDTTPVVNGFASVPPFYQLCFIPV
EphB4 antag: EphB4-ephrin-B2 interaction antagonists, primary screen, biochemical, TNYL-RAW peptide probe, fluorescence polarization; EphB4 LBD / TNYL-RAW-Alexa532 peptide; inhibition, % at 7 µM; Ephrin type-B receptor 4 (Homo sapiens), P54760; 97,000 compounds, 0.15% hits; AID 720, 2007;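 active = inhibition above the screen-wide mean inhibition plus 3 SD, cut at about 15% in these data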;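 note: 0% = DMSO wells and 100% = excess unlabeled TNYL-RAW peptide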
CYP2C19 act: human CYP2C19 activators, primary screen, biochemical, luminescence. recombinant CYP2C19, luciferin-H EGE luminescence; active compounds read high; 0 = fully inhibited enzyme, 1 = untreated enzyme. AID 1025, 2008. Cytochrome P450 2C19 (Homo sapiens), P33261. 96,000 tested, under 10 active. activation factor at 5 µM;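 active = activation factor of at least 2 at 5 µM in the primary screen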;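 note: 0 = wells with 2.5 mM tranylcypromine and 1 = vehicle-only wells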
CYP2C19 inhib: blockers of cytochrome P450 2C19 activity – biochemical, luminescence, ADME assay, primary screen; P33261; CYP2C19 Supersomes, luciferin-H EGE luminescence, 30 min; inhibition, % at 5 µM; 96,000 compounds, 21% hits;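 active = CYP2C19 inhibition above a set limit at 5 µM in the primary screen, cut at about 50% in these data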;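 note: plate controls were negative control wells for no effect and 2.5 mM tranylcypromine positive control for full effect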
CYP2C9 act: human CYP2C9 activators, primary screen, biochemical, luminescence; Cytochrome P450 2C9 (Homo sapiens), P11712; recombinant CYP2C9, luciferin-H conversion; active compounds read high; factor 1 = untreated enzyme, 0 = blocked; activation factor at 5 µM; 96,000 compounds, 1.4% hits; AID 1024, 2008;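 active = activation factor of 2 or more for CYP2C9 at a 5 µM dose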;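 note: 0 = sulfaphenazole-blocked wells and 1 = vehicle-only wells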
* marks the source's active call; other numbers are inactive results; nt = no result shown.

SMILES | CYP2C9 inhib | EphB4 antag | CYP2C19 act | CYP2C19 inhib | CYP2C9 act
CCCCOC(=O)Nc1ccc(S(=O)(=O)Nc2cc(C)nc(C)n2)cc1 | -6 | nt | 1.2 | -24 | 1.1
O=S(=O)(Nc1ncccn1)c1ccc(Nc2ncnc3ccccc23)cc1 | -9 | 3 | 0.7 | 32 | 1.1
COc1ccc(CCNC(=O)COC(=O)c2cnc(C)cn2)cc1 | 27 | 3 | 1 | 5 | 0.7
CCC(Sc1nc(-c2ccccc2)cc(=O)[nH]1)C(=O)O (stereo unspecified) | -17 | -1 | 1 | 2 | 1.2
Cc1cc(C(=O)N2CCN(Cc3ccccc3)CC2)on1 | 10 | 0 | 0 | 95* | 0.9
Cc1nc2sc(C(c3ccco3)N3CCN(c4cccc(Cl)c4)CC3)c(O)n2n1 (stereo unspecified) | nt | 3 | nt | nt | nt
Cc1ccc(C(=O)CCNc2cccc(Br)c2)o1 | 16 | 6 | 0.4 | 62* | 0.8
COc1ccc(Oc2ncnc3c2ncn3Cc2ccccc2)cc1 | 6 | 2 | 0.8 | 20 | 0.9
CC(OC(=O)CNC(=O)C12CC3CC(CC(C3)C1)C2)C(=O)Nc1ncc(Cl)cc1Cl (stereo unspecified) | 39 | 7 | 0.5 | 54* | 0.6
COc1nc(NCC(C)C)nc(Oc2ccc(OCc3ccccc3)nn2)n1 | 38 | -9 | 0.7 | 32 | 0.6
CCn1c(CSc2nccn2C)nc2cc(C(=O)O)ccc21 | -12 | 15* | 1.1 | -8 | 1.1
O=C(NCc1ccccc1)C1C2C=CC3(CN(Cc4cccnc4)C(=O)C13)O2 (stereo unspecified) | -4 | -1 | 0.9 | 6 | 1
CCOC(=O)N1CCC(C(=O)Nc2ccc(OCC)cc2)CC1 | -8 | nt | 1 | -2 | 1.1
CCn1c(Cc2ccccc2)nnc1SCC(=O)Nc1ccc(S(N)(=O)=O)cc1 | 18 | -1 | 0.9 | 6 | 0.8
Cc1cc(=O)[nH]c(SCC(=O)c2c(N)n(C)c(=O)n(C)c2=O)n1 | -7 | 3 | 1.2 | -19 | 1.1
c1cncc(Nc2nc(-c3ccncc3)cs2)c1 | 52* | nt | 0.5 | 51* | 0.5
CCN(CCNS(=O)(=O)c1ccc2c(c1)oc(=O)n2C)c1ccccc1 | -86 | 6 | 0.3 | 65* | 1.9
Cc1cc(C)n(CCOC(=O)c2sc3ccccc3c2Cl)n1 | -18 | -6 | 0.7 | 26 | 1.2
FC(F)(F)c1cnc(Sc2nc3nccc(-c4ccc(Cl)cc4)n3n2)c(Cl)c1 | 36 | 2 | 0.8 | 17 | 0.6
COc1cccc(-c2cc(C(=O)N3CC4(C)CC3CC(C)(C)C4)no2)c1 (stereo unspecified) | 9 | -6 | 1 | -3 | 0.9
C/C(=C\C(=O)c1cccnc1)Nc1ccc(C(=O)O)cc1 | 33 | -2 | 1.2 | -15 | 0.7
CCN(CC)C(=O)c1c2c(nc3ccccc13)-c1ccccc1CC2 | 65* | -6 | 0.8 | 24 | 0.4
CCC(CC)c1nnc(NC(=O)c2cccc(S(=O)(=O)N3CCc4ccccc43)c2)s1 | 76* | -6 | 0.7 | 28 | 0.2
O=C1CCc2cc(S(=O)(=O)NCCC(=O)NC3CCN(Cc4ccccc4)CC3)ccc2N1 | 10 | -10 | 1.1 | -7 | 0.9
Cc1nnc(SCCC(=O)Nc2nc(-c3ccccc3)ns2)s1 | 40 | -5 | 0.5 | 53* | 0.6
SMILES | CYP2C9 inhib | EphB4 antag | CYP2C19 act | CYP2C19 inhib | CYP2C9 act
C=C(C)COc1ccc2oc(C)c(C(=O)OCCOC)c2c1 | 60* | -1 | 0.2 | 84* | 0.4
Cc1cccc(-c2csc(N)c2C(=O)OC(C)C)c1 | nt | 0 | nt | nt | nt
COc1cccc(C(=O)N2CCCC(c3nc(-c4cccs4)no3)C2)c1 (stereo unspecified) | 68* | -7 | 0.1 | 86* | 0.3
O=C(Cc1cccc2ccccc12)NNC(=O)c1cccs1 | -2 | 7 | 0.6 | 41 | 1
CCOC(=O)Nc1cc2c(cc1C(C)=O)OCO2 | -22 | 3 | 1.2 | -18 | 1.2
O=[N+]([O-])c1ccc(NCCNS(=O)(=O)c2ccccc2)c(C(F)(F)F)c1 | 75* | -4 | 0.1 | 88* | 0.3
O=C(Cn1c(=O)oc2ccccc21)Nc1ccc(S(=O)(=O)N2CCCCC2)cc1 | 10 | -4 | 1 | -2 | 0.9
CCCCCn1c(Sc2ccccc2)nc2c1c(=O)[nH]c(=O)n2C | 3 | 5 | 1.2 | -17 | 1
O=C(c1ccccc1F)N(Cc1ccccc1)C1CCS(=O)(=O)C1 (stereo unspecified) | 8 | -1 | 0.7 | 32 | 0.9
CCN(CC)C(=O)CSc1nnc(-c2cccnc2)n1Cc1ccccc1 | -8 | 8 | 1 | 3 | 1.1
COc1cccc(-c2nn(-c3ccccc3)cc2C(=O)O)c1 | 15 | -1 | 0.9 | 7 | 0.8
COc1ccc(Cl)cc1N1C(=O)/C(=C\c2sccc2C)N=C1SCC(=O)NC1CC1 | 97* | 5 | 0 | 97* | 0
Cc1ccc(Nc2nc(N)nc(CSc3nccn3C)n2)cc1 | 6 | 1 | 0.6 | 36 | 0.9
Cc1ccc(N(C)C(=O)N2CCN(S(=O)(=O)c3ccc(C)c(C)c3)CC2)cc1 | 78* | 3 | 0 | 98* | 0.2
C=CCn1cc(C(=O)NCc2cccnc2)c(=O)c2cc(S(=O)(=O)N(CC)CC)ccc21 | 89* | -7 | 0.6 | 43 | 0.1
COc1ccccc1CN(CC(=O)NCC1CCCO1)C(=O)CNS(=O)(=O)c1ccc(C)cc1 (stereo unspecified) | 25 | -6 | 0.8 | 16 | 0.7
CSc1ccccc1NC(=O)c1cc(C)on1 | -143 | 0 | 0.8 | 18 | 2.4*
N#C/C(C(=O)N1CCOCC1)=C1/SC(Cc2ccccc2)C(=O)N1c1ccccc1 (stereo unspecified) | 12 | 8 | 0.9 | 10 | 0.9
CCc1ccccc1NC(=O)c1cc(C2CC2)on1 | -141 | nt | 0.7 | 35 | 2.4*
CCOc1ccccc1N(CC(=O)Nc1ccccc1C(=O)NCc1ccco1)S(C)(=O)=O | 86* | -4 | 0.1 | 86* | 0.1
CC(=O)N(Cc1ccc(F)cc1)C1=C(NCCc2ccccc2)C(=O)c2ccccc2C1=O | 95* | 4 | 0 | 99* | 0
CCOc1ccc(C(=O)N2CCc3cc(OC)c(OC)cc3C2)cc1OCC | 30 | -4 | 0.9 | 13 | 0.7
Cc1ccc(SC(C)C(=O)Nc2ncn[nH]2)cc1 (stereo unspecified) | 28 | -2 | 0.8 | 25 | 0.7
Cc1ccc(N=N/C(=C\O)C(=O)c2ccncc2)cc1 | 88* | 0 | 0 | 95* | 0.1
CN1C(=S)SC(C)(C)C1NO (stereo unspecified) | -15 | -5 | 1.1 | -10 | 1.2
O=S(=O)(c1ccccc1Cl)N1CCCC1c1nc(-c2ccccc2Cl)no1 (stereo unspecified) | 13 | 0 | 0.4 | 58* | 0.9
CCn1c(CNc2nc3ccccc3n2C(C)C)nc2ccccc21 | 82* | -3 | 0.2 | 82* | 0.2
COc1ccc(C(=O)c2c[nH]c(C(=O)NCC3CCCO3)c2)cc1 (stereo unspecified) | -14 | -3 | 1 | -3 | 1.1
CC(=O)c1ccc(NS(=O)(=O)c2ccccc2)cc1 | 79* | 2 | 0.4 | 61* | 0.2
